High-throughput results (PubChem BioAssay)
This is a sample that favours compounds with a hit; in the whole collection about 21% have one here.
NS1 inh: inhibitors of influenza NS1 protein function; Potency, µM (series often up to 46.1 µM), inactives show at the top dose activity, positive = more growth; 270,000 compounds, 0.4% hits; AID 2326; calls by dose curve; note: potency is the fitted concentration of half-maximal effect; actives are rising curves; nearly all actives have a fitted effect of over 50% in size
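Recovery from NS1-induced slow growth read by OD600 in budding yeast switched to galactose assay medium (pH 6.0, -URA) at 1:100 dilution. Compound 23 nl per well; the matching strain lacking NS1 serves as control.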
Pf growth 96h: P. falciparum growth inhibition at 96 hours. P. falciparum luciferase reporter growth, 96 h. Potency, µM (titrated, usually from 28.7 µM), for inactives: at the highest dose activity change, negative = inhibition, actives largely listed as inhibitors. 320,000 compounds, 6.9% hits. AID 504834; note: potency is the fitted concentration of half-maximal effect; % is set by controls: 0 for no effect and ±100 for the full control effect
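Readout is luminescence from an integrated firefly luciferase in P. falciparum. Red cells, 2% hematocrit and 0.05% parasitemia final, were cultured with compound through two parasite generations (96 hours) at 37 C, 5% CO2.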
Shiga toxin inh: inhibitors of Shiga toxin in Vero cells; inhibition, % at 38.7 µM; Vero cells, Shiga toxin protein synthesis inhibition reporter; 290,000 compounds, 9.2% hits; in the data active = inhibition mostly above about 28%, no sharp cut-off; inactive = mostly below about 43%; note: 0% is about no effect
Pf growth 48h: P. falciparum growth inhibition at 48 hours (one generation); P. falciparum luciferase growth in erythrocytes, 48 h; Potency, µM (top dose mostly 28.7 µM), for the others: at the top dose activity change, negative = inhibition, hits mostly inhibitors; 310,000 compounds, 5.9% hits; note: potency is the fitted concentration of half-maximal effect; % is set by controls: 0 for no effect and ±100 for the full control effect
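Luciferase-expressing P. falciparum in infected erythrocytes (2% hematocrit, 0.1% parasitemia final) in RPMI 1640/0.5% Albumax were exposed to compound for 48 hours at 37 C, 5% CO2; growth read as luminescence.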
SARS PLP yeast: blocks SARS-CoV papain-like protease in a yeast assay; S. cerevisiae expressing SARS-CoV PLpro, growth rescue; Potency, µM (highest dose often 32.9 µM), for the others: at the top dose activity, positive = growth rescue, hits mostly activators; 330,000 compounds, 0.19% hits; AID 485353; calls by dose curve; note: potency is the fitted concentration of half-maximal effect; 0% is about no effect; nearly all actives have a fitted effect of over 55% in size
CHX counter: counter-screen for Shiga toxin inhibitors: cycloheximide protein synthesis inhibition; max response, %; 300,000 compounds, 12% hits; cell reporter, cycloheximide protein synthesis inhibition counterscreen; in the data active = max response mostly above about 13%, no sharp cut-off; inactive = mostly below about 14%; note: read at 38.3 µM for the half of the compounds with a filed dose; 0% is about no effect
An asterisk follows results filed as active; i = inactive; ? = inconclusive; · = no result given; [ ] = dose if it differs, or a comment. Unless noted, calls come from the whole dose curve; as a rule, active = well fitted inhibition curve with a large enough effect; inconclusive = small, poorly fitted or top-dose-only effect, or another doubt; inactive = no such curve, though single readings can be large or run the other way.

SMILES	NS1 inh	Pf growth 96h	Shiga toxin inh	Pf growth 48h	SARS PLP yeast	CHX counter
CC(C(O)c1ccc(O)cc1)N1CCC(Cc2ccccc2)CC1 (stereo not drawn)	-18%	?	-9	2.1µM*	0%	-4
S=C(NCCN1CCOCC1)Nc1ccc(Br)cc1	3%	240%	15	-10%	0%	5
O=C(O)c1ccc(N2N=C(c3ccccc3)CC2c2ccccc2)cc1 (stereo not drawn)	-36%	6%	57*	214%	-22%	14*
COc1ccc(Cc2nnc(NC(=O)c3cccc([N+](=O)[O-])c3)s2)cc1	4%	10%	32	20%	1%	23*
COC(=O)c1ccc(COc2ccccc2/C=N/NS(=O)(=O)c2ccccc2)cc1	-14%	40%	18	37%	-4%	17
CCOC(=O)C1CCN(C(=O)C(=O)N2CCC(C(=O)OCC)CC2)CC1	2%	4%	7	-12%	3%	-2
CCOC(=O)C(C)Sc1nc(-c2ccccc2)nc2ccccc12 (stereo not drawn)	·	24%	-5	?	-4%	-1
Cc1occc1C(=O)NNC(=S)NC(=O)COc1ccc(Cl)cc1Cl	13%	0%	42	3%	2%	26*
COc1ccc(NC(=O)NCc2ccc(Cl)cc2)cc1	-7%	3%	2	12%	-2%	6
Cc1ccn(CC(=O)NC2CC(C)(C)Cc3c2cnn3-c2ccc(F)cc2)n1 (stereo not drawn)	-10%	-16%	-19	-1%	-1%	-4
CC(C)CC(=O)Nc1nc(-c2ccc(S(=O)(=O)N3CCOCC3)cc2)cs1	11%	?	12	?	-2%	-2
O=C(CC(=O)c1cccc([N+](=O)[O-])c1)Nc1ccccc1Cl	·	?	15	11%	0%	8
CCC(C)(C)NC(=O)CN(C(=O)CCC(=O)Nc1ccccn1)c1ccc(F)c(Cl)c1	-2%	·	28	?	-2%	-6
Cc1nc(C)c(Cc2ccccc2Cl)c(=O)[nH]1	5%	-1%	0	-7%	-16%	-2
Cc1sc(NC(=O)C2CCCCC2)c(C#N)c1-c1ccccc1	-1%	0%	142*	0%	-4%	57*
Clc1ccsc1-c1ccnc(-n2cccc2)n1	-1%	23%	52*	19%	-1%	22*
O=[N+]([O-])c1cccc(S(=O)(=O)Nc2cccc(-c3ccc(N4CCCC4)nn3)c2)c1	·	6.6µM*	·	?	12%	·
Cc1cc(Cl)c(S(=O)(=O)NC2CCCC2)cc1OCC(=O)NC1CCCCC1	1%	?	-7	·	4%	-5
OCCSCc1ccccc1	-1%	·	·	·	·	·
Cc1nc(Nc2ccc(C(=O)O)cc2)sc1-c1ccccc1	?	-20%	84*	-32%	1%	53*
Cc1cc(SCC(=O)c2ccccc2)n2ncc(-c3ccccc3)c2n1	-34%	33%	67*	33%	-2%	61*
CSc1nnc(-c2cccn(Cc3ccccc3)c2=O)o1	·	?	31	1%	0%	11
CCN(C(=O)c1cc2c(s1)-c1ccccc1OC2)c1cc(OC)ccc1OC	3%	12µM*	15	?	-16%	-3
COc1cccc(-n2ccnc2SCC(=O)Nc2nccs2)c1	-5%	9%	42	41%	5%	21*
c1ccc(OCCCCn2cnc3ccccc32)cc1	-21%	-25%	14	-9%	-1%	6
SMILES	NS1 inh	Pf growth 96h	Shiga toxin inh	Pf growth 48h	SARS PLP yeast	CHX counter
CNC(=O)CC1C(=O)N(c2ccc(Cl)cc2)C(=S)N1CCc1ccc(OC)c(OC)c1 (stereo not drawn)	2%	-5%	-19	12µM*	0%	-3
Cn1ccnc1C(O)(c1nnc(-c2ccccc2)o1)C(F)(F)F (stereo not drawn)	-1%	?	-17	13%	5%	-3
CCOC(=O)CSc1cccc2cccnc12	-33%	-25%	53*	?	9%	17
C/C(NC(=O)c1ccccc1F)=C1\C(=O)C[C@@H]2[C@H]1C2(C)C	-23%	·	35	-4%	-1%	14*
O=C(C[C@H]1C[C@H](C(=O)N2CCOCC2)[C@@]2(CCC3CCCC3)c3[nH]c4cc(-c5ccco5)ccc4c3CCN2C1=O)NCCc1ccccn1	·	·	·	·	0%	·
Cc1ccc(/C=N/NC(=O)c2nnn(-c3nonc3N)c2C)o1	7%	?	-6	6%	1%	3
O=C(O)Cn1cnc2sc3c(c2c1=O)CCCC3	0%	40%	-6	-19%	0%	-2
CCCCCCCC(=O)Nc1cc(C(=O)NCc2ccc(C)cc2)ccc1N1CCC2(CC1)CC(c1ccccc1)=NO2	6%	?	2	-15%	4%	1
CCOc1ccc(CNC(=O)c2ccc(NC(=O)C3=CSCCO3)cc2)cc1	3%	?	20	0%	-2%	34*
Clc1ccc(CSc2nnc(Cn3cnc4ccccc43)o2)cc1	-42%	?	-4	-14%	-12%	-5
CCOc1ccc(-c2nc(C#N)c(N3CCN(Cc4ccccc4)CC3)o2)cc1	-48%	-3%	-18	·	-12%	-10
COc1cccc(C2c3c(oc4ccc(Cl)cc4c3=O)C(=O)N2c2cc(C)on2)c1OC (stereo not drawn)	?	8.3µM*	13	9%	?	-1
CC(C)(C)C1CCC(=NNC(=O)c2cc3c(s2)CCCC3)CC1 (stereo not drawn)	5%	5%	-3	2%	-9%	-2
N/C(=N\OC(=O)c1ccc2c(c1)OCO2)c1cccnc1	3%	77%	58*	-23%	-2%	21*
COc1ccc(C2CC(C(F)(F)F)n3ncc(C(=O)Nc4cccc(O)c4)c3N2)cc1OC (stereo not drawn)	19%	·	-8	10µM*	2%	8
Cc1cc(C[n+]2cc(Cl)ccc2N)c2ncccc2c1	6%	?	-7	13µM*	0%	-7
O=C(CCc1ccccc1)Nc1cc(S(=O)(=O)N2CCOCC2)ccc1N1CCCC1	·	-6%	·	-28%	2%	·
CCOc1ccc(N=C(/C(C(=O)C(=O)N2CCOCC2)=C(/O)c2ccccc2)c2ccccc2)cc1	-5%	350%	62*	149%	0%	47*
Cc1ccc(CSCC(=O)Nc2ccccc2F)cc1	·	29%	68*	-4%[5.75 µM]	0%	25*
O=C(CSc1ccc(-c2nc3ccccc3[nH]2)cn1)Nc1ccc(S(=O)(=O)NC2CC2)cc1	-14%	-20%	-3	0%	9%	11
